Laboratory results: PubChem BioAssay (Tox21)
Several values for one entry are separate records, joined by “and”; a condition that tells them apart may be missing. Identical values can stand only once. Records with an inconclusive call do not appear. A call without a number means that no potency is given here. Where a structure was tested more than once in an assay, its records may differ in their call. Activity calls are given as the source filed them. Calls follow the shape of the dose curve; as a rule, active = well fitted cell-killing curve with a large enough effect in the repeat runs; inconclusive = weak or mixed curves, or effect the other way; inactive = no such curve, though single readings can be large or run the other way.

Test: qHTS assay to identify small molecule agonists of the RXR signaling pathway - cell viability counter screen (AID 1159529); also: nearly all actives have a fitted effect of over 50% in size
Settings: RXR-alpha-bla HEK293T viability, CellTiter-Glo, 16 h; series mostly up to 76.8 µM
Excerpt: National Center for Advancing Translational Sciences [NCATS]
NIH Chemical Genomics Center [NCGC]
U.S. Environmental Protection Agency [EPA]
National Institutes of Environmental Health Sciences [NIEHS]
National Toxicology Program [NTP]
U.S. Food and Drug Administration [FDA]
The Retinoid X receptor (RXR), a nuclear hormone receptor expressed in liver, spleen, placenta, epidermis, central nervous system. These receptors are able to form homo and heterodimers with other nuclear receptors and due to this heterodimerizing ability, RXR functions as master regulators producing diverse physiological effects. Three subtypes of RXR exist; alpha, beta and gamma. Retinoid X receptor alpha (RXR-alpha) has potential roles in metabolic signaling pathways, skin alopecia, dermal cysts, cardiac development, insulin sensitization etc. Therefore screening environmental chemicals on RXR-alpha signaling can be used for the studies focused on such therapeutic applications. For quantification of RXR-alpha ligands signaling, GeneBLAzer RXR alpha-UAS-bla HEK 293T (Life Technologies, Carlsbad, CA) cells containing a beta-lactamase reporter-gene under control of Retinoid X receptor-alpha response element were used to screen Tox21 10K library. The cytotoxicity of the Tox21 compound library against the RXR-alpha HEK 293T cell line was tested in parallel by measuring cell viability using CellTiter-Glo assay (Promega Corporation, Madison, WI) in the same wells.
Tox21 Assay Protocol Summary:
RXR-alpha HEK 293T cells were dispensed at 2,000 cells/6 uL of assay medium containing 2% charcoal-stripped FBS using a Multidrop Combi (ThermoFisher Scientific, Waltham, MA) dispenser. The assay was performed in black wall/clear-bottom 1536-well plates (Greiner Bio-One North America Inc. Monroe, NC). Tetraoctyl ammonium bromide was used as a positive control in the cytotoxicity screen. After the assay plates were incubated at 37 C and 5% CO2 for 5 hr, 23 nL of compounds dissolved in DMSO, positive control or DMSO only were transferred to the assay plate by a Pintool station (Kalypsys, San Diego, CA). The assay plates were incubated at 37 C and 5% CO2 for 16 hr. One uL of LiveBLAzer B/G FRET substrate (Life Technologies) was added using a Flying Reagent Dispenser (FRD) (Aurora Discovery, San Diego, CA) and the plates were incubated at room temperature for 2 hr. Fluorescence intensity (405 nm excitation, 460/530 nm emission) was measured using an Envision plate reader (PerkinElmer, Shelton, CT). For cytotoxicity, 4 uL/well of CellTiter-Glo reagent was added into the assay plates using an FRD. After 30 min incubation at room temperature, the luminescence intensity was measured using a ViewLux plate reader (PerkinElmer).
Potency is read from the fitted curve at half-maximal effect.

SMILES | Potency
CCCCCCCCCC(=O)O[C@H]1CC[C@H]2[C@@H]3CCC4=CC(=O)CC[C@@H]4[C@H]3CC[C@]12C | inactive
Cl/C=C\Cl | inactive
CCOP(O)OCC | inactive
CCCCCCCCCCOC(=O)c1ccccc1C(=O)OCCCCCCCCCC | inactive
O=C1NCN(c2ccccc2)C12CCN(CCCOc1ccc(F)cc1)CC2 | inactive
C[C@@H]1CC[C@H]2[C@@H](C)C(=O)O[C@@H]3O[C@@]4(C)CC[C@@H]1[C@]32OO4 | inactive
O=C(NCc1cccnc1)Nc1ccc([N+](=O)[O-])cc1 | inactive
CC1Sc2c(C(=O)O)c(=O)c3cc(F)c(N4CCNCC4)cc3n21 (stereo not given) | inactive
Brc1ccccc1 | inactive
CCOC(=O)COc1cc(-c2nn(C)c(OC(F)F)c2Cl)c(F)cc1Cl | inactive
C=CCOC(C)=O | inactive
O=C(NC(=O)c1c(F)cccc1F)Nc1cc(Cl)c(Oc2ncc(C(F)(F)F)cc2Cl)c(Cl)c1 | inactive
CCn1cc[n+](C)c1 | inactive
CC(C)(C)C(O)C(Oc1ccc(Cl)cc1)n1cncn1 (stereo not given) | inactive
C=CC[C@]1(O)CC[C@H]2[C@@H]3CCC4=CC(=O)CCC4=C3C=C[C@@]21C | 23.9 µM (active)
O=Cc1ccc2c(c1)OCO2 | inactive
N#C/C(N)=C(/N)C#N | inactive
CCOP(=O)(OCC)SCCSCC | inactive
CC(=O)c1cc2c(cc1C)C(C)(C)C(C)CC2(C)C (stereo not given) | 43.6 µM (active)
C=CCC1([C@H](C)CCC)C(=O)NC(=O)NC1=O | inactive

SMILES | Potency
O=Cc1ccc(Cl)cc1Cl | inactive
O=C(CBr)Nc1ccc(Cl)cc1C(=O)c1ccccc1F | inactive
N#CCC#N | inactive
O=C(CBr)c1ccccc1 | inactive
ClCC(Br)CBr (stereo not given) | inactive
CC(Cl)Cl | inactive
c1ccc(CN2CCNCC2)cc1 | inactive
O=NN1CCCCCC1 | inactive
CC(C)(Cl)[N+](=O)[O-] | inactive
CC(=O)C(C)(C)C | inactive
COC(=O)c1cncn1C(C)c1ccccc1 (stereo not given) | inactive
c1cc2ccc3cccc4ccc(c1)c2c34 | 36.3 µM (active)
O=C1C(=O)c2cccc3cccc1c23 | inactive
Cn1sc(Cl)cc1=O | inactive
O=[Se]=O | inactive
O=C(O)C(F)(F)C(F)(F)C(F)(F)C(F)(F)C(F)(F)C(F)(F)C(F)(F)C(F)(F)C(F)(F)C(F)(F)F | inactive
ClP(Cl)(Cl)(Cl)Cl | inactive
BrCCCCBr | inactive
C=CC(=O)OCCCCO | inactive
O=C(CCl)c1ccc(Cl)cc1Cl | inactive and 13.4 µM (active)
